Here are results for 33 compounds from the supplement of paper PMC7695840.

Counter-ions that a name gives are not always drawn.

The first test concerns Staphylococcus aureus MW2 delta-mecA (mecA-). The test is described as follows: normalized GFP fluorescence (growth of mecA- strain) (fraction of control range); higher = more growth of mecA- strain. The settings on record: compound concentration: 150 uM; cefoxitin: subinhibitory; fluorescent label: GFP. An outline of the steps:
(§1)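 Fluorescence from DsRed (540/590) and GFP (485/520) was recorded after 20 h of static growth at 37 °C and 90% humidity. The wells held a 1:1 mix of pre-induced S. aureus MW2 cells, gene-bearing with DsRed and gene-deleted with GFP, in LB with a daily-set subinhibitory antibiotic dose, dispensed at 5 µL/well onto 150 μM compound (1.5% DMSO) in 1536-well plates, single replicate. Each channel was scaled per plate between single-strain control medians, excluding plates with high untreated ratios and rows with DsRed/GFP >10.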
Turning to `C=C/C=C\CC1=C(C)[C@@H](OC(=O)[C@@H]2[C@@H](/C=C(\C)C(=O)OC)C2(C)C)CC1=O.C=C/C=C\CC1=C(C)[C@@H](OC(=O)[C@@H]2[C@@H](C=C(C)C)C2(C)C)CC1=O`, the “normalized GFP fluorescence” value amounted to 0.39.
On the same count and under the same terms, with `CC(O)CN1CCN(CC(=O)[O-])CCN(CC(=O)[O-])CCN(CC(=O)[O-])CC1.[Gd+3]` (stereo unspecified) the figure was 0.58; with `N.N.[Cl][Pt][Cl]`, 0.807; with `C=C1C[C@@H]2[C@H](CC[C@]3(C)C(=O)CC[C@@H]23)[C@@]2(C)C=CC(=O)C=C12` [Exemestane], 0.367.
The same measure, in the same setting: with `C[C@]12CC[C@@H]3c4ccc(OC(=O)N(CCCl)CCCl)cc4CC[C@H]3[C@@H]1CC[C@@H]2O` the figure was 0.117; with `COP(=O)(OC)C(O)C(Cl)(Cl)Cl` (stereo unspecified), 0.2; with `C[C@]12CC[C@H]3[C@@H](CC[C@@]45O[C@@H]4C(O)=C(C#N)C[C@]35C)[C@@H]1CC[C@@H]2O`, 0.134.
On the same count and under the same terms, with `CC(=O)O[C@H]1C[C@H](O[C@H]2[C@@H](O)C[C@H](O[C@H]3[C@@H](O)C[C@H](O[C@H]4CC[C@@]5(C)[C@H](CC[C@@H]6[C@@H]5C[C@@H](O)[C@]5(C)[C@@H](C7=CC(=O)OC7)CC[C@]65O)C4)O[C@@H]3C)O[C@@H]2C)O[C@H](C)[C@H]1O[C@@H]1O[C@H](CO)[C@@H](O)[C@H](O)[C@H]1O` the figure was 0.391; with `CC[C@@H](C(N)=O)N1CCCC1=O`, 0.416; with `CN1[C@@H]2CC[C@H]1C[C@@H](OC(=O)[C@H](CO)c1ccccc1)C2`, 0.693.
Regarding `CCC(COC(=O)c1cc(OC)c(OC)c(OC)c1)(c1ccccc1)N(C)C` (stereo unspecified) [Trimebutine], the “normalized GFP fluorescence” value amounted to 0.293.
Still for that read-out and setting: to `Nc1ccncc1` belongs 0.334.
Still for that read-out and setting: with `CC(C)[N+](C)(CCC(C(N)=O)(c1ccccc1)c1ccccc1)C(C)C` the figure was 0.202.
Still for that read-out and setting: to `CNC(=O)Oc1ccc2c(c1)[C@]1(C)CCN(C)[C@@H]1N2C` belongs 0.574.
With `COc1ccc2c(c1)[C@]13CCCC[C@@H]1[C@H](C2)N(C)CC3`, the “normalized GFP fluorescence” value was 0.241.
Still for that read-out and setting: to `C#CCN(C)[C@H](C)Cc1ccccc1` belongs 0.853; to `O=P1(N(CCCl)CCCl)NCCCO1` (stereo unspecified), 0.58; to `Cl[C@H]1[C@H](Cl)[C@@H](Cl)[C@@H](Cl)[C@H](Cl)[C@H]1Cl`, 0.612.
Same read-out and setting: with `CC1(C)C(C=C(Cl)Cl)C1C(=O)OCc1cccc(Oc2ccccc2)c1` (stereo unspecified) the figure was 0.134; with `CN1C[C@H](C(=O)N[C@]2(C)O[C@@]3(O)[C@@H]4CCCN4C(=O)[C@H](Cc4ccccc4)N3C2=O)C=C2c3cccc4[nH]cc(c34)C[C@H]21`, 0.435.
On the same count and under the same terms, with `O=c1[nH]c2ccccc2n1CCCN1CCC(n2c(=O)[nH]c3cc(Cl)ccc32)CC1` [Domperidone (Motilium)] the figure was 0.0985; with `O=P1(NCCCl)OCCCN1CCCl` (stereo unspecified), 0.399; with `CCCC(C)(COC(N)=O)COC(=O)NC(C)C` (stereo unspecified), 0.54.
`C[C@@H]1CC[C@H]2[C@@H](C)C(=O)O[C@@H]3O[C@@]4(C)CC[C@@H]1[C@]32OO4` [Artemisinin]: the “normalized GFP fluorescence” value worked out at 0.505.
Still for that read-out and setting: to `NC(=O)CN1CCCC1=O` belongs 0.168; to `CC[C@@H](c1cccc(O)c1)[C@@H](C)CN(C)C`, 0.313.
In the case of `C[C@@H]1[C@H](O)[C@@H](C)/C=C/C=C/CC/C=C/C=C/C=C/C=C/[C@H](O[C@H]2O[C@@H](C)[C@H](O)[C@@H](N)[C@H]2O)C[C@@H]2O[C@](O)(C[C@@H](O)[C@H](O)CC[C@@H](O)C[C@@H](O)C[C@@H](O)CC(=O)O[C@H]1C)C[C@H](O)[C@H]2C(=O)O` [Nystatin (Fungicidin)], the “normalized GFP fluorescence” value came to 0.00493.
The same measure, in the same setting: to `CCCN1C[C@H](CSC)C[C@@H]2c3cccc4[nH]cc(c34)C[C@H]21` [Pergolide mesylate] belongs 0.105; to `CNCC(=O)c1ccc(O)c(O)c1` [Adrenalone HCl], 0.708.
Same read-out and setting: with `CC(C)c1cccc(C(C)C)c1O` the figure was 0.257.
Same read-out and setting: with `CCOC(=O)c1cncn1C(C)c1ccccc1` (stereo unspecified) the figure was 0.248.
In the case of `CN(C)C(=O)Oc1ccc[n+](C)c1`, the “normalized GFP fluorescence” value was 0.22.
Consider `O=[N+]([O-])O[C@@H]1CO[C@H]2[C@@H]1OC[C@@H]2O`, for which the “normalized GFP fluorescence” value came out at 0.742.

Another test concerns Staphylococcus aureus MW2 (mecA+). The test can be described thus: normalized DsRed fluorescence (growth of mecA+ strain) (fraction of control range); higher = more growth of mecA+ strain. Particulars: compound concentration: 150 uM; cefoxitin: subinhibitory; fluorescent label: DsRed. The method, boiled down:
as §1
On to `C=C/C=C\CC1=C(C)[C@@H](OC(=O)[C@@H]2[C@@H](/C=C(\C)C(=O)OC)C2(C)C)CC1=O.C=C/C=C\CC1=C(C)[C@@H](OC(=O)[C@@H]2[C@@H](C=C(C)C)C2(C)C)CC1=O`, for which the “normalized DsRed fluorescence” value came to 0.442.
Turning to `CC(O)CN1CCN(CC(=O)[O-])CCN(CC(=O)[O-])CCN(CC(=O)[O-])CC1.[Gd+3]` (stereo unspecified), the “normalized DsRed fluorescence” value was determined as 0.515.
On the same count and under the same terms, to `N.N.[Cl][Pt][Cl]` belongs 0.697.
Still for that read-out and setting: with `C=C1C[C@@H]2[C@H](CC[C@]3(C)C(=O)CC[C@@H]23)[C@@]2(C)C=CC(=O)C=C12` [Exemestane] the figure was 0.545.
On the same count and under the same terms, with `C[C@]12CC[C@@H]3c4ccc(OC(=O)N(CCCl)CCCl)cc4CC[C@H]3[C@@H]1CC[C@@H]2O` the figure was 0.515.
As for `COP(=O)(OC)C(O)C(Cl)(Cl)Cl` (stereo unspecified), the “normalized DsRed fluorescence” value was found to be 0.658.
The same measure, in the same setting: to `C[C@]12CC[C@H]3[C@@H](CC[C@@]45O[C@@H]4C(O)=C(C#N)C[C@]35C)[C@@H]1CC[C@@H]2O` belongs 1.06.
Still for that read-out and setting: with `CC(=O)O[C@H]1C[C@H](O[C@H]2[C@@H](O)C[C@H](O[C@H]3[C@@H](O)C[C@H](O[C@H]4CC[C@@]5(C)[C@H](CC[C@@H]6[C@@H]5C[C@@H](O)[C@]5(C)[C@@H](C7=CC(=O)OC7)CC[C@]65O)C4)O[C@@H]3C)O[C@@H]2C)O[C@H](C)[C@H]1O[C@@H]1O[C@H](CO)[C@@H](O)[C@H](O)[C@H]1O` the figure was 0.766; with `CC[C@@H](C(N)=O)N1CCCC1=O`, 1.14; with `CN1[C@@H]2CC[C@H]1C[C@@H](OC(=O)[C@H](CO)c1ccccc1)C2`, 0.664.
With `CCC(COC(=O)c1cc(OC)c(OC)c(OC)c1)(c1ccccc1)N(C)C` (stereo unspecified) [Trimebutine], the “normalized DsRed fluorescence” value is 0.646.
Same read-out and setting: to `Nc1ccncc1` belongs 0.715; to `CC(C)[N+](C)(CCC(C(N)=O)(c1ccccc1)c1ccccc1)C(C)C`, 0.447.
On the same count and under the same terms, to `CNC(=O)Oc1ccc2c(c1)[C@]1(C)CCN(C)[C@@H]1N2C` belongs 0.687.
Regarding `COc1ccc2c(c1)[C@]13CCCC[C@@H]1[C@H](C2)N(C)CC3`, the “normalized DsRed fluorescence” value came to 1.04.
Consider `C#CCN(C)[C@H](C)Cc1ccccc1`, for which the “normalized DsRed fluorescence” value is 0.547.
Still for that read-out and setting: with `O=P1(N(CCCl)CCCl)NCCCO1` (stereo unspecified) the figure was 0.629; with `Cl[C@H]1[C@H](Cl)[C@@H](Cl)[C@@H](Cl)[C@H](Cl)[C@H]1Cl`, 0.538; with `CC1(C)C(C=C(Cl)Cl)C1C(=O)OCc1cccc(Oc2ccccc2)c1` (stereo unspecified), 0.704.
On the same count and under the same terms, with `CN1C[C@H](C(=O)N[C@]2(C)O[C@@]3(O)[C@@H]4CCCN4C(=O)[C@H](Cc4ccccc4)N3C2=O)C=C2c3cccc4[nH]cc(c34)C[C@H]21` the figure was 1.11; with `O=c1[nH]c2ccccc2n1CCCN1CCC(n2c(=O)[nH]c3cc(Cl)ccc32)CC1` [Domperidone (Motilium)], 0.927; with `O=P1(NCCCl)OCCCN1CCCl` (stereo unspecified), 0.711.
Still for that read-out and setting: to `CCCC(C)(COC(N)=O)COC(=O)NC(C)C` (stereo unspecified) belongs 1.05; to `C[C@@H]1CC[C@H]2[C@@H](C)C(=O)O[C@@H]3O[C@@]4(C)CC[C@@H]1[C@]32OO4` [Artemisinin], 0.66; to `NC(=O)CN1CCCC1=O`, 0.628.
For the compound `CC[C@@H](c1cccc(O)c1)[C@@H](C)CN(C)C`, the “normalized DsRed fluorescence” value was found to be 0.724.
Still for that read-out and setting: to `C[C@@H]1[C@H](O)[C@@H](C)/C=C/C=C/CC/C=C/C=C/C=C/C=C/[C@H](O[C@H]2O[C@@H](C)[C@H](O)[C@@H](N)[C@H]2O)C[C@@H]2O[C@](O)(C[C@@H](O)[C@H](O)CC[C@@H](O)C[C@@H](O)C[C@@H](O)CC(=O)O[C@H]1C)C[C@H](O)[C@H]2C(=O)O` [Nystatin (Fungicidin)] belongs 0.585; to `CCCN1C[C@H](CSC)C[C@@H]2c3cccc4[nH]cc(c34)C[C@H]21` [Pergolide mesylate], 1.03; to `CNCC(=O)c1ccc(O)c(O)c1` [Adrenalone HCl], 0.797.
Still for that read-out and setting: to `CC(C)c1cccc(C(C)C)c1O` belongs 0.882; to `CCOC(=O)c1cncn1C(C)c1ccccc1` (stereo unspecified), 0.732.
`CN(C)C(=O)Oc1ccc[n+](C)c1`: the “normalized DsRed fluorescence” value was found to be 0.58.
Same read-out and setting: with `O=[N+]([O-])O[C@@H]1CO[C@H]2[C@@H]1OC[C@@H]2O` the figure was 1.13.
